Results filed as inconclusive are left out. A call without a number means that no potency is given here. Calls of active or inactive are those of the source. The call rests on the fitted dose curve; in most records, active means well fitted inhibition curve with a large enough effect; inconclusive means small, poorly fitted or top-dose-only effect; inactive means no such curve, though single readings can be large or run the other way.
What follows are compounds tested on Zika virus NS2B-NS3 protease (linked construct) (assay: Primary screen NINDS Rhodamine qHTS for Zika virus inhibitors (AID 1347160; further: nearly all actives have a fitted effect of over 55% in size)). Settings: purified NS2B-NS3 protease, Rhodamine110 substrate fluorescence; series mostly up to 57.1 µM.
Outline: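 Rhodamine110-peptide cleavage (1.5 µM substrate) by 25 nM linked NS2B-NS3 enzyme at pH 8.0 (Tris, Tween 20), after 15 min RT preincubation with compounds; 15-min fluorescence change normalized to controls and Hill-fitted.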
`CC1(C)CC[C@]2(C(=O)O[C@@H]3O[C@H](CO)[C@@H](O)[C@H](O)[C@H]3O)CC[C@]3(C)C(=CCC4[C@@]5(C)CC[C@H](O[C@@H]6O[C@H](C(=O)O)[C@H](O)[C@H](O)[C@H]6O)C(C)(C)C5CC[C@]43C)[C@@H]2C1` (some centres not stated) was tested, and the Potency was “inactive”.
With `CCCCOc1ccc(S(=O)(=O)n2c(C)nc3ccccc32)cc1` the Potency was “inactive”.
In the case of `O=C(NCC1(c2nc(-c3ccccc3)cs2)CCOCC1)c1cccc(-c2noc(C(F)(F)F)n2)c1`, the Potency is reported as “inactive”.
With `C/C=C(/C)C(=O)O[C@@H]1C[C@@H](OC(=O)CC(C)C)C2(C)C3C(=O)C=C(C)C2C3C1(C)C` (some centres not stated) the Potency was “inactive”.
`COc1cc(/C=C2\CC[C@H]3COC[C@@H](c4cc(F)c(F)c(F)c4)N3C2=O)ccc1-n1cnc(C)c1` was tested, and the Potency was “inactive”.
`C/C=C(/C)C(=O)OC1CC(C)(C)CC2C3=CCC4C5(C)CCC(O[C@@H]6O[C@H](C(=O)O)[C@@H](O)[C@H](O)[C@H]6O[C@@H]6O[C@H](CO)[C@H](O)[C@H](O[C@@H]7OC[C@H](O)[C@H](O)[C@H]7O[C@@H]7O[C@H](CO)[C@@H](O)[C@H](O)[C@H]7O)[C@H]6O)C(C)(C)C5CCC4(C)C3(C)C(O)C(O)C12CO` (some centres not stated) was tested, and the outcome was “inactive [at 10.7 µM]”.
With `CCCCCCCCC(=O)N[C@H](CN1CCCC1)[C@H](O)c1ccc2c(c1)OCCO2` the Potency was “inactive”.
With `CC(C)c1ccc(-c2cc(=O)c3ccccc3o2)cc1` the Potency was “inactive”.
With `CCC(C(C)O)n1ncn(-c2ccc(N3CCN(c4ccc(OCC5COC(Cn6cncn6)(c6ccc(F)cc6F)C5)cc4)CC3)cc2)c1=O` (configuration not stated) the Potency was “inactive”.
For `O=C(NC[C@H](O)CN1CCc2ccccc2C1)c1ccnc(NC2CCC2)c1`, the Potency was “inactive”.
In the case of `CC(/C=C/C(=O)NO)=C\[C@@H](C)C(=O)c1ccc(N(C)C)cc1`, the Potency is reported as “inactive”.
`COc1cc(O)c2c(c1)/C=C/C[C@H](O)[C@H](O)C(=O)/C=C\C[C@H](C)OC2=O` was tested, and the Potency was “inactive”.
With `CCCc1cc(C)n(C)c(=O)c1CN(C)C(=O)c1cc(-c2ccc(N3CCN(C(C)C)CC3)nc2)cc2c1cnn2C(C)C` the Potency was “inactive”.
In the case of `COc1cc(C(=O)NC(=S)Nc2cccc(NC(=O)c3ccccc3)c2)cc(OC)c1OC`, the Potency is reported as “inactive”.
`O=C([C@@H]1CCCN(c2ccc3[nH]c(C4(n5cc(Cl)cn5)CC4)nc3n2)C1)N1CCCC1` was tested, and the Potency was “inactive”.
`CC1(C)CCCC2(C)C1C(OC(=O)/C=C/C=C/C=O)C=C1COC(=O)C12O` (configuration not stated) was tested, and the Potency was “inactive”.
With `C[C@@H](Nc1ncnc2[nH]c(-c3ccc(O)cc3)cc12)c1ccccc1` the Potency was “inactive”.
`CC(=O)O[C@@H]1C2=C(O)C(=O)[C@](C)(OC(C)=O)C(=O)C2=CO[C@@]12O[C@@H](C)CC[C@H]2OC(C)=O` was tested, and the Potency was “inactive”.
`O=c1[nH]c2cccc(N3CCN(Cc4ccc(-c5ccccc5)cc4)CC3)c2o1` was tested, and the Potency was “inactive”.
For `O=C(Nc1ccc(Cl)cc1)C1CCCN(C(=O)c2cccc(-c3ccco3)c2)C1` (configuration not stated), the Potency was “inactive”.
For `C/C=C(\C)C(=O)OC1C(C)C2(O)C(C=C(CO)CC3(O)C(=O)C(C)=CC32)C2C(C)(C)C12OC(C)=O` (configuration not stated), the Potency was “inactive”.
In the case of `C/C(=N\N=C(N)N)c1cc(NC(=O)CCCCCCCCC(=O)Nc2cc(/C(C)=N/N=C(N)N)cc(/C(C)=N/N=C(N)N)c2)cc(/C(C)=N/N=C(N)N)c1`, the Potency is reported as “inactive”.
With `Cc1cc(-c2cnc(N)c3c(-c4ccc5scnc5c4)csc23)n(C)n1` the Potency was “inactive”.
In the case of `O=C(Nc1ccc(C(O)(C(F)(F)F)C(F)(F)F)cc1)c1ccc(C(F)(F)F)cc1`, the Potency is reported as “inactive”.
`CC1(C)CC[C@]2(C(=O)O)CC[C@]3(C)C(=CCC4[C@@]5(C)C[C@@H](O)[C@H](O)[C@@](C)(CO)C5CC[C@]43C)[C@@H]2[C@@H]1O` (some centres not stated) was tested, and the Potency was “inactive”.
For `CC1CC(=O)C2=C(C1)C1OC1C1(O)C2C(=O)c2cccc(O)c2C1O` (configuration not stated), the Potency was “inactive”.
With `NC(N)=N/N=C/c1ccccc1Cl` the Potency was “inactive”.

Source: PubChem BioAssay (NCATS)
